# Screens: PubChem, several laboratories
# Rv3671c inh: inhibits the M. tuberculosis serine protease Rv3671c | P9WHR9 | inhibition, % at 5.96 µM | hit rate 0.048% among 320,000; in the data active means inhibition above about 38%;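 further: extracellular domain of Rv3671c used as enzyme; 0% = enzyme with DMSO and 100% = no enzyme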
# Target sequence (P9WHR9 whole entry, looked up, the tested form may be a part): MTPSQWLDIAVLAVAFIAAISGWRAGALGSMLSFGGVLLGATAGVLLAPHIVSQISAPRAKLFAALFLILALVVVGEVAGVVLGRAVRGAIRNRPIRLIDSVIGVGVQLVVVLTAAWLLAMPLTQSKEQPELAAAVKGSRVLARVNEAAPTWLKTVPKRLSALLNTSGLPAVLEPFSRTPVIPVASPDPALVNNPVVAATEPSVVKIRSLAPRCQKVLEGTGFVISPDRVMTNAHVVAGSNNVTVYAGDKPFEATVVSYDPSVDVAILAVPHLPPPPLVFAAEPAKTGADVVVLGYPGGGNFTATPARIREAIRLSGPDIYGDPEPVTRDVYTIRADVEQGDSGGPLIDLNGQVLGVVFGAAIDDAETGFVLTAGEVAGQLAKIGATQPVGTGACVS
# GDH-TPI counter: inhibits GDH-TPI coupling enzymes, artifact for Mtb FBA screen; inhibition, % at 4.8 µM; AID 588335; hit rate 1.2% among 360,000; GDH-TPI coupled enzyme counterscreen, NADH absorbance; in the data active means inhibition above about 30%;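 further: 0% = DMSO wells and 100% = wells lacking the enzyme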
# Mtb UGM inh: blocks M. tuberculosis UGM enzyme; purified UGM, fluorescence polarization probe displacement; inhibition, % at 10 µM; hit rate 0.06% among 320,000; AID 504406; in the data active means inhibition above about 10%, passing the limit was not always enough
# FBA Mtb inh: inhibits M. tuberculosis FBA enzyme; P9WQA3; purified M. tuberculosis FBA, fluorescence read-out; inhibition, % at 1 µM; hit rate 2.3% among 360,000; in the data active means inhibition above about 27%;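 further: 0% = vehicle and 100% = reference inhibitor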
# * marks the source's active call; other numbers are inactive results; . = not tested or not shown; + = active, no number. Most compounds without a hit are left out; they make up all but 3.5% or so of the library.
SMILES,Rv3671c inh,GDH-TPI counter,Mtb UGM inh,FBA Mtb inh
COc1cccc2[nH]c3c(=O)n(CCCN4CCOCC4)cnc3c12,-1,22,2,147*
CCOC(=O)c1oc2c(CN3CCCCC3C)c(O)ccc2c(=O)c1-c1ccc(OC)c(OC)c1 (stereo unspecified),-2,15,2,2
O=C(COC(=O)/C=C/c1cccc(Cl)c1Cl)Nc1ccc2[nH]c(=O)[nH]c2c1,-19,5,-2,3
Cc1ccnc2ccc(-c3nc4ccccc4o3)cc12,-17,17,-1,76*
CN(C(=O)c1cnccn1)c1nnc(-c2cnccn2)s1,-4,31*,3,-9
COc1ccc(Nc2cc(Nc3cc(OC)c(OC)c(OC)c3)ncn2)cc1,6,-3,-1,1
COc1ccc(CN(C)C(=O)c2cc(S(=O)(=O)Nc3ccccc3F)ccc2C)c(OC)c1,-17,6,-1,0
CC(=O)NC(NC(C)=O)c1ccc(N(C)C)cc1,-12,47*,1,-2
CCN1C(=O)N/C(=C/c2cc(C)n(Cc3ccccc3)c2C)C1=O,-4,32*,3,2
CC(C)c1cccc(C(C)C)c1OCCCCCN1CCOCC1,6,-1,5,3
COC(=O)COc1cc(OCC(=O)OC)c2c(C)c(Cl)c(=O)oc2c1,-5,9,-1,+
C=CCn1c(O)c(C=NCCN2CCOCC2)c(=O)[nH]c1=S,1,48*,1,-3
CC(=O)Nc1nc2cc3c(cc2s1)OCO3,-2,8,-5,-4
O=C(C=C(C(=O)c1ccccc1)c1ccccc1)c1ccccc1,.,12,.,1
CC1(C)Cc2c(sc(/N=C/N3CCCCC3)c2C#N)C(C)(C)N1,7,31*,0,-6
Cc1ccc(-c2cc(C(=O)n3cnc4ccccc43)c3ccccc3n2)cc1C,-2,8,2,50*
COc1ccccc1/C=N/NC(=O)c1[nH]c(C)c(C(=O)N/N=C/c2ccccc2OC)c1C,0,54*,-1,-2
C[C@@H]1CNC(=O)c2c(C(=O)N[C@H](C)c3ccccc3)ncn21,.,4,.,-1
CS(=O)(=O)N(Cc1ccccc1)c1ccc(C(=O)Nc2ccccc2C(=O)O)cc1,-4,7,-2,5
Cc1ccc(-c2cc(C(=O)N3CCCC3)c3ccccc3n2)s1,4,18,-3,+
Cc1cccc(-c2nnc(-c3ccc(N)cc3)o2)c1,-4,28,0,16
CSc1ncc(Cl)c(C(=O)Nc2cccc(Cl)c2)n1,-2,7,0,1
Cc1ccc(C(=O)Nc2sc3c(c2C(=O)O)CCCC3)o1,-1,36*,1,14
O=C(N/N=C\c1ccc(O)c([N+](=O)[O-])c1)C1COc2ccccc2O1 (stereo unspecified),-2,70*,-2,-7
COC(=O)Cc1cc(=O)[nH]c(Nc2nc3ccccc3o2)n1,1,37*,4,9
SMILES,Rv3671c inh,GDH-TPI counter,Mtb UGM inh,FBA Mtb inh
O=C(Cc1ccc(S(=O)(=O)N2CCOCC2)s1)OCc1ccc(Cl)cc1,1,-7,1,1
COc1ccc(C2CC3(CC(C)(C)NC(SC)=N3)Oc3cc(O)cc(C)c32)cc1 (stereo unspecified),5,-1,-1,2
COc1ccc(CNC(=O)[C@H](C)NC(=O)C2CCN(S(=O)(=O)c3ccccc3)CC2)cc1,1,4,1,1
O=C(C[n+]1cccc(Br)c1)c1ccc(-c2ccccc2)cc1,2,7,2,-3
Nc1ncc(S(=O)(=O)c2ccc([N+](=O)[O-])cc2)s1,.,11,.,-2
Cc1cc(C)nc(NC(=O)c2c(F)c(F)c(F)c(C(=O)Nc3cc(C)cc(C)n3)c2F)c1,-6,13,2,8
Cc1cccc(-c2nnc(NC(=O)c3ccco3)s2)c1,-1,34*,0,2
COc1ccc(C2Nc3ccccc3C(=O)N2NS(C)(=O)=O)cc1OC (stereo unspecified),6,5,0,25
COc1ccc(C(=O)Nc2nnc(S(=O)(=O)N3CCCCCC3)s2)cc1OC,-12,47*,1,4
COc1ccc(/C=N/NC(=O)c2cccnc2)c2ccccc12,5,36*,-1,3
CC(C)CNC(=O)COC(=O)c1ccc(Cl)c(S(N)(=O)=O)c1,0,1,0,4
CNc1cccc(-c2c(OC)cccc2OC)n1,.,3,.,4
COc1ccc(/C=C(/NC(=O)c2ccccc2)C(=O)N/N=C/c2ccc3c(c2)OCO3)cc1OC,.,65*,.,-4
